Measurements: PubChem BioAssay AID651956 (Broad Institute, 2012)
Potency and affinity values are given separately. Inconclusive results are not listed. Calls of active or inactive are those of the source.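 The calls were made as follows: active = in every test run, a fitted half-maximal concentration for signal decrease at or below twice the highest tested concentration; inconclusive = runs disagree, flat 30 to 70% decrease, or poor fit; inactive = the rest.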

experiment: miR-122 activators in hepatoma reporter cells, dose response, cell-based, Huh7 psiCHECK-miR122, Renilla luciferase, cherry-picked (AID 651956); details: 48 h; series mostly up to 35 µM;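 also: Renilla luciferase from a miR-122 sensor reporter so lower signal means miR-122 activation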

outcome, inactive:
CC(=O)Nc1ccc(-c2cc(-c3ccc(NC(C)=O)cc3)nc(-c3ccc(NC(C)=O)cc3)n2)cc1
C[C@H]1CN([C@@H](C)CO)S(=O)(=O)c2ccc(C#CC3CCCCC3)cc2O[C@@H]1CN(C)C
Cc1ccc(-c2noc(CCC(=O)Nc3ccccc3C)n2)cc1
CN(C)CCCNC(=O)C[C@@H]1CC[C@H]2[C@H](COc3ccc(NC(=O)c4cccc(F)c4)cc3C(=O)N2C)O1
CC(C)NC(=O)N(C)C[C@H]1Oc2cc(C#C[C@H](C)O)ccc2S(=O)(=O)N([C@@H](C)CO)C[C@H]1C
CN(C)CCCNC(=O)C[C@H]1CC[C@H]2[C@H](COc3ccc(NC(=O)c4cccc(F)c4)cc3C(=O)N2C)O1
CCOc1cc(-c2nccc3cc(OC)c(OC)cc23)cc(OCC)c1OCC
CCN(CC)CCOc1cccc(C(C)C)c1
CO[C@@H]1CN(C)C(=O)c2cc(NC(=O)NC(C)C)ccc2OC[C@H](C)N(Cc2cncnc2)C[C@H]1C
N#Cc1c(N)nc2c(c1-c1cccs1)CCCC2
Cc1ccccc1-c1nc(CN2CCCC(C(=O)NCCCN3CCOCC3)C2)c(C)o1 (stereo not drawn)
C[C@H]1CN([C@@H](C)CO)S(=O)(=O)c2ccc(C3=CCCC3)cc2O[C@H]1CN(C)Cc1cccnc1
CCOc1ccc(CCNC(=O)C2CCN(S(=O)(=O)N3CCC(C)CC3)CC2)cc1OCC
Cc1ccc(NCC(=O)c2ccccc2)cc1Cl
O=C(COc1ccccc1F)N1CCc2ccccc2C1
COc1cccc(S(=O)(=O)N(C)C[C@@H]2Oc3cc(C4=CCCCC4)ccc3S(=O)(=O)N([C@H](C)CO)C[C@@H]2C)c1
CN1C(=O)c2cc(NC(=O)C3CC3)ccc2OC[C@@H]2O[C@H](CC(=O)NC3CCC3)CC[C@H]21
O=C(NC[C@@H]1[C@H](c2ccccc2)[C@@H](CO)N1Cc1cccnc1)c1ccccn1
O=C(Nc1ccc(Cl)c(C(F)(F)F)c1)c1ccco1
CC(=O)N(C)C[C@@H]1[C@@H](c2ccccc2)[C@H](CO)N1C(=O)C1CCC1
C[C@@H]1CN([C@@H](C)CO)S(=O)(=O)c2ccc(/C=C/c3ccccc3)cc2O[C@@H]1CN(C)C(=O)NC1CCCCC1
COc1cccc(C(=O)Nc2ccc3c(c2)C(=O)N(C)[C@@H]2CC[C@@H](CC(=O)NCc4ccc(F)cc4)O[C@@H]2CO3)c1
COc1ccc(-c2nc(NC(=O)CSc3nnc(C)s3)ns2)cc1
Cc1nnsc1Sc1cccc(C(F)(F)F)c1
CCCCNc1cc(C)nc(NCc2ccccc2)n1
Cc1ccccc1NCN1C(=O)C2C3C=CC(C3)C2C1=O (stereo not drawn)
CN1CCN(C(=O)C[C@H]2CC[C@@H]3[C@H](COc4ccc(NC(=O)c5cccs5)cc4C(=O)N3C)O2)CC1
CN1C(=O)c2cc(NC(=O)c3cccs3)ccc2OC[C@@H]2O[C@@H](CC(=O)O)CC[C@H]21
C/C=C/c1ccc([C@@H]2[C@@H](CO)N[C@@H]2CN(C(=O)C2CCCC2)C(C)C)cc1
CO[C@H]1CN(C)C(=O)c2cc(NC(C)=O)ccc2OC[C@@H](C)N(C(=O)CC2CC2)C[C@H]1C
C/C=C/c1ccc([C@@H]2[C@@H](CO)N(Cc3ccccn3)[C@H]2CNC(=O)CC)cc1
COc1cccc(CNC(=O)C[C@@H]2CC[C@@H]3[C@H](COc4ccc(NC(C)=O)cc4C(=O)N3C)O2)c1
CC(=O)Nc1ccc2c(c1)C(=O)N(C)[C@@H]1CC[C@@H](CC(=O)NCc3ccc(Cl)cc3)O[C@H]1CO2
C/C=C/c1ccc([C@@H]2[C@H](CO)N(Cc3ccccn3)[C@H]2CNC(=O)CC)cc1
CCC(=O)N1[C@H](CO)[C@H](c2ccccc2)[C@H]1CNC(=O)CN1CCOCC1
Cc1ccc(OCCN2CCN(c3ncnc4sc(C)c(C)c34)CC2)cc1
c1ccc(-c2nnc3n2CCCC3)cc1
C[C@@H]1CN([C@@H](C)CO)C(=O)c2cccc(NC(=O)Nc3ccc4c(c3)OCO4)c2O[C@@H]1CN(C)Cc1ccc(Oc2ccccc2)cc1
